This note sets out measurements from PubChem BioAssay AID743415 (Broad Institute, 2014).

The assay is described as follows: Shn3 transcript knock-down in Clone20 cells – cell-based, qPCR, cherry-pick, dose response (AID 743415).

Results with a measured potency or affinity are listed apart. The source made the active and inactive calls.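 How the source made its calls: active means compounds lowering Shn3 expression whose fitted half-maximal concentration is at most twice the top valid dose; inconclusive means flat partial decrease or an invalid curve fit; inactive means the rest.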

Consider `O=c1[nH]c2ccccc2n1C1CCN(C(CCc2ccccc2)c2nnnn2Cc2ccccc2)CC1` (configuration not stated), for which the result was inactive.
Next, `COC(=O)C1=C(c2ccc(OCc3ccccc3)cc2)C[C@@H]2CC[C@H]1N2C(=O)NCCCCc1ccccc1`: “inactive”.
